High-throughput results (PubChem BioAssay)
Hits are enriched below; roughly 3.1% of the tested compounds scored in any of these assays.
CD11b adhes enh = enhancers of human CD11b/CD18 binding to fibrinogen | activation, % at 10 µM | K562 CD11b/CD18 adhesion to fibrinogen, ATPlite luminescence | 0.07% of 93,000 active | P05107+P11215 | AID 1499;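 active means 10 µM primary screen giving 50% or more activity, confirmed by 40% or more on retest at that dose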
Target sequence (P05107 whole entry, looked up, other chains not shown): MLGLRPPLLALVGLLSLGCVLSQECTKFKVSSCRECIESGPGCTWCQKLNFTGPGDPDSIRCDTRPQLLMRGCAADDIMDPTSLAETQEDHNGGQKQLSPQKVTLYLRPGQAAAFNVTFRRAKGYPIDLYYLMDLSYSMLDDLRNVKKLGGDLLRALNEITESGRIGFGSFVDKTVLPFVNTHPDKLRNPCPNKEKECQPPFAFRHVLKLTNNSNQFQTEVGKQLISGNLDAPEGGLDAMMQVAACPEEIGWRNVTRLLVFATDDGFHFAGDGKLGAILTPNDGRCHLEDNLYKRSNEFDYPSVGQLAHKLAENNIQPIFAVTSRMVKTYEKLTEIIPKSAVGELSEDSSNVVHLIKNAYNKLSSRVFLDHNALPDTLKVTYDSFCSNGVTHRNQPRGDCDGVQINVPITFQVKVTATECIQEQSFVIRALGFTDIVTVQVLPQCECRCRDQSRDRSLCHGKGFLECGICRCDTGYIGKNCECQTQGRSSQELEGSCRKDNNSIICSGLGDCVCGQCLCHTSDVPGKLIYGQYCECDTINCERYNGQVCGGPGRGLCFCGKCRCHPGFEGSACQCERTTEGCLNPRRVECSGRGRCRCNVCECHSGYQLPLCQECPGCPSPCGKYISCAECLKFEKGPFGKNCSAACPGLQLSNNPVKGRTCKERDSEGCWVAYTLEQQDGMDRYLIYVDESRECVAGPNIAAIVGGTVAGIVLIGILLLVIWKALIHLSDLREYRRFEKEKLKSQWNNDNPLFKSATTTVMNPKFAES
Mac1 fbg inh = inhibitors of human CD11b/CD18 binding to fibrinogen; P05107+P11215; AID 1497; K562 CD11b/CD18 adhesion to fibrinogen, ATPlite luminescence; Mn2+ added to activate the integrin; inhibition, % at 10 µM; 0.54% of 93,000 active;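 active means primary inhibition of 50% or more at 10 µM, then 40% or more on retest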
ERa SRC1 pot = enhances coactivator binding to human estrogen receptor alpha; AID 639; TR-FRET ERalpha-LBD/SRC-Cy5 coactivator binding, 2 h; 100 = basal binding, no effect; 1.3% of 86,000 active; coactivator binding (% of control), % at 25.6 µM; in the data active means activity above about 200%;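 further: binding measured in presence of low estradiol as agonist stimulus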
ERb SRC1 inh = blocks coactivator binding to human estrogen receptor beta; TR-FRET ER-beta LBD / SRC1-Cy5 peptide binding; receptor agonist-loaded with 1 µM estradiol; inhibition, % at 25.6 µM; 1.3% of 86,000 active; Q92731;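 active means compounds whose percent inhibition of the receptor-coactivator binding signal exceeds about 50% in the single-dose screen, limit read from the data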
ERa SRC1 inh = blocks coactivator binding to human estrogen receptor alpha. P03372. TR-FRET ER-alpha LBD / SRC-1 peptide, estradiol-bound. inhibition, % at 25.6 µM. 1.7% of 86,000 active; in the data active means inhibition above about 50%
Numbers stand for hits; - = inactive; . = no result shown; [ ] = dose if it differs, or a comment.

SMILES	CD11b adhes enh	Mac1 fbg inh	ERa SRC1 pot	ERb SRC1 inh	ERa SRC1 inh
CC(C)P(=O)(c1cccc(C(=O)O)c1)C(C)C	-	-	.	.	.
Cc1cc(OCC(=O)Nc2ccc(F)c(F)c2)nc(C(C)C)n1	-	-	.	.	.
c1ccc(Cc2nnc3sc(-c4ccco4)nn23)cc1	-	-	-	59	64[fluorescence artefact?]
C/C(=N\NS(=O)(=O)c1ccc(C)c([N+](=O)[O-])c1)c1cc2ccccc2o1	-	-	.	.	.
CC(C)n1nc(C(=O)Oc2cccc(Cl)c2Cl)c2ccccc2c1=O	-	-	.	.	.
Cc1ccc(Nc2nnc(SCC(=O)NCCN3C(=O)CSC3=O)s2)cc1	-	-	.	.	.
COc1ccc(C)cc1NC(=O)c1cc2c(C)nc3ccccc3c2o1	.	.	204[fluorescence artefact?]	58[fluorescence artefact?]	66[fluorescence artefact?]
NS(=O)(=O)c1ccc(CCNC(=O)C2Cc3ccccc3CN2C(=O)c2ccco2)cc1 (centres undefined)	-	-	.	.	.
Cc1oc(C(=O)Nc2ccc(O)cc2)cc1COc1ccccc1	-	-	-	52[fluorescence artefact?]	-
Cc1ccc2nc(SCC(=O)Nc3ccccc3N3CCOCC3)c(C#N)cc2c1	.	.	217[fluorescence artefact?]	-	-
CCCCCCNC(=O)c1cc(-c2ccco2)nc2ccccc12	.	.	-	75	85[fluorescence artefact?]
CCn1c(C(=O)N2CCCC(C(=O)NCCCc3ccccc3)C2)cc2sccc21 (centres undefined)	.	.	-	80[fluorescence artefact?]	-
CCc1cc(=O)oc2c(C)c(OCC(=O)N3CCCc4ccccc43)ccc12	-	-	-	-	-
COCCCn1c2nc3ccccc3nc2c2c(=O)n(Cc3ccccc3Cl)cnc21	-	-	257	-	-
CSc1nc2ccc3nc(NC(=O)C4COc5ccccc5O4)sc3c2s1 (centres undefined)	-	-	209[fluorescence artefact?]	-	-
c1ccc(CSc2ncccn2)cc1	-	-	-	-	-
O=C(NCc1ccccc1Cl)c1ccccc1Oc1ccccc1	-	-	.	.	.
CCOc1ccc(C2CC(=O)NC(SCC(=O)OC)=C2C#N)cc1 (centres undefined)	-	-	-	-	-
Cc1[nH]c2ccc(-c3nnc(SCC(=O)c4ccccc4F)o3)cc2c1C	-	-	-	-	70
Cc1oc(-c2ccc(Cl)cc2)nc1CN1CCCC(C(=O)NCc2cccnc2)C1 (centres undefined)	-	84	-	53	-
c1ccc(-c2cc(-c3nn4c(-c5ccco5)nnc4s3)c3ccccc3n2)cc1	-	-	-	54[fluorescence artefact?]	70[fluorescence artefact?]
CCCSc1nc(N)c(C#N)c(-c2ccc(C)cc2)c1C#N	-	-	.	.	.
Cc1ccc(CCN2CC(C(=O)NCCCN3CCCCCC3)CC2=O)cc1 (centres undefined)	-	-	917[fluorescence artefact?]	58[fluorescence artefact?]	-
N#C/C(=C(\O)Cc1ccccc1)c1nc2ccccc2[nH]1	-	-	409[fluorescence artefact?]	-	-
CCn1c(=O)cc(OCC(=O)N2CCCCCC2)c2ccccc21	-	-	-	-	-
SMILES	CD11b adhes enh	Mac1 fbg inh	ERa SRC1 pot	ERb SRC1 inh	ERa SRC1 inh
Cn1c(=O)c(C(=O)c2ccccc2)nc2ccccc21	-	-	-	-	-
COc1ccccc1C(CCNS(=O)(=O)c1ccc(C)cc1)c1ccco1 (centres undefined)	-	-	.	.	.
CSc1nsc(SCC(=O)Nc2nc3ccc(C)cc3s2)n1	-	-	.	.	.
COc1cccc(/C=N/n2c(SC)nnc2-c2ccccc2)c1OC	-	-	-	-	-
CN(C)c1ccc(C=Nc2ccc(N(C)C)cc2)cc1	.	.	-	58.0[fluorescence artefact?]	-
CCOC(=O)c1oc2ccc(CNC(C)(C)C)c(Cl)c2c1C	.	.	-	-	-
CC(=O)N1CCN(c2ccc(S(=O)(=O)N3CCCCC3)cn2)CC1	.	.	-	-	-
Cc1nc(SCC(=O)c2ccccc2)c(C#N)c(-c2ccco2)c1C(=O)NCc1ccco1	-	-	236	-	-
CCN1CCN(C(c2cccs2)C(C)NC(=O)C(C)C)CC1 (centres undefined)	.	.	-	-	-
CCc1ccc2nc(SCC(=O)N3CC(=O)Nc4ccccc43)c(C#N)cc2c1	.	.	360	-	-
Cc1cc(NC(=O)CSc2nnc(C3CC3)n2C)no1	-	-	-	-	-
CCOC(=O)c1c(COC(=O)c2ccco2)nc2ccccc2[n+]1[O-]	-	-	-	-	-
CCN(CC)S(=O)(=O)c1cccc(C(=O)Nc2nc3cc4c(cc3s2)OCCO4)c1	-	-	-	-	-
CC1CCCC(NC(=O)COC(=O)Cc2ccsc2)C1C (centres undefined)	-	-	.	.	.
CCOC(=O)c1cnc2cc(-c3ccc(C)cc3)nn2c1-c1ccccc1	.	.	247[fluorescence artefact?]	-	-
CCOC(=O)c1ccc(NC(=O)COc2cc(=O)n(CC)c3ccccc23)cc1	-	-	890[fluorescence artefact?]	-	-
O=S(=O)(c1cccc(-c2csc(-c3ccccc3)n2)c1)N1CCOCC1	-	-	272	-	-
Cc1ccccc1-c1nc(CS(=O)(=O)CC(=O)Nc2cc(F)ccc2F)c(C)o1	-	-	743[fluorescence artefact?]	-	-
Cc1[nH]n(-c2ccccc2)c(=O)c1N=Nc1nccs1	-	56	.	.	.
Cc1ccc(NC(=S)NCc2cccs2)c(C)c1	-	-	-	-	-
CCn1c(SCC(=O)c2ccc(O)c(O)c2)nnc1-c1ccccc1OC	-	-	-	54	-
C=CCNc1ncnc2c1[nH]c1ccc(Cl)cc12	-	87	-	-	-
CC(=O)c1c(N2CCCCC2)nc(=S)n(Cc2ccccc2)c1C	-	52	.	.	.
Cc1cc(C2=NNC(=NC3CC3)SC2)c(C)n1Cc1ccco1	-	75	.	.	.
CCOc1cccc(NC(=O)C2CCCN(S(=O)(=O)c3ccc(-n4cnnn4)cc3)C2)c1 (centres undefined)	-	-	237[fluorescence artefact?]	-	-
SMILES	CD11b adhes enh	Mac1 fbg inh	ERa SRC1 pot	ERb SRC1 inh	ERa SRC1 inh
COc1cc(C(=O)N2CCC(n3c(C)nc4cc(F)ccc43)CC2)cc(OC)c1OC	.	.	-	-	-
CC(CCc1ccccc1)NC(=O)c1nnc(Cc2ccc(Cl)cc2)o1 (centres undefined)	-	-	-	-	-
Cc1cc(S(=O)(=O)N(Cc2ccc(C(C)C)cc2)CC2CCCO2)ccc1-n1cnnn1 (centres undefined)	-	-	-	-	-
Cc1ccc2nc(NC(=O)CSCc3ccccc3)sc2c1	-	-	-	85[fluorescence artefact?]	-
CCNc1ccc(Br)cc(C(=O)/C=C/c2c(Cl)cccc2Cl)c1=O	.	.	-	71.8[fluorescence artefact?]	75.0[fluorescence artefact?]
CCc1c(C)sc(NC(=O)c2cnn3cccnc23)c1C#N	-	-	262[fluorescence artefact?]	-	-
Cc1nc2ccc3nc(NC(=O)C4COc5ccccc5O4)sc3c2s1 (centres undefined)	-	-	279	-	-
CCc1ccc2c(c1)C(c1ccc([N+](=O)[O-])cc1)=NNC(c1ccc(F)cc1)=N2	-	-	.	.	.
Clc1ccccc1-c1nnc2sc(-c3ccco3)nn12	-	-	-	-	-
